In PubChem BioAssay AID2283364 (EPA ToxCast):
Inconclusive results are not listed. The source made the active and inactive calls. Rule for the calls: active = hit-call score of the fitted dose curve at least 0.9, where 1 is the maximum; inconclusive = response in the unintended direction; inactive = score below 0.9.

molecular target: human FK-506 Binding Protein (FKBP12), FKBP1A (gene 2280) (UniProt P62942); assay: NVS_OR_hFKBP12: NovaScreen (NVS) Nuclear Receptor Binding Assay for human FK-506 Binding Protein (FKBP12)
Description: NVS_OR_hFKBP12 is a biochemical, single-readout assay that uses extracted gene-proteins from E. coli in a cell-free assay. Measurements were taken 0.75 hour after chemical dosing in a 48-well plate.NVS_OR_hFKBP12 is one of one assay component(s) measured or calculated from the NVS_OR_hFKBP12 assay. It is designed to make measurements of radioligand binding, a form of binding reporter, as detected with scintillation counting signals by Filter-based radiodetection technology.Data from the assay component NVS_OR_hFKBP12 was analyzed into 1 assay endpoint. This assay endpoint, NVS_OR_hFKBP12, was analyzed in the positive analysis fitting direction relative to DMSO as the negative control and baseline of activity. Using a type of binding reporter, loss-of-signal activity can be used to understand changes in the binding as they relate to the gene FKBP1A. Furthermore, this assay endpoint can be referred to as a primary readout, because the performed assay has only produced 1 assay endpoint. To generalize the intended target to other relatable targets, this assay endpoint is annotated to the misc protein intended target family, where the subfamily is chaperone.
Binding assays used specific radioligands (tritiated, iodinated) with non-radioactive competitive displacement ligands in agonist or antagonist protocols (as indicated) and various reference compounds and inhibitors to titrate specific binding to receptors and transporters. Most enzyme assays (CYPs, kinases, phosphatases, proteases, HDACs) used recombinant protein and specific substrates (fluorescence mostly, some colorimetric and radioactive) and inhibitors, followed by a biochemical separation of substrate and product. All assays for the biochemical HTS were initially run in duplicate at a single concentration (10 uM for CYP450 assays and 25 uM for all others). Assay-chemical combinations meeting a pre-defined threshold (e.g., 30% inhibition and other criteria defined below) were then run in singleton concentration-response format with maximum concentration of 20 uM for CYPs and 50 uM for all others. Each assay was run with positive and negative controls, and concurrent controls on every plate. The follow-up (secondary) screen tested active chemical-pairs in concentration series, as well as a few additional assays not tested in the primary screen, some selected negative inactives, and several cases re-run in the concentration series for confirmatory purposes.

Sequence of human FK-506 Binding Protein (FKBP12), FKBP1A (gene 2280) (P62942 whole entry, looked up): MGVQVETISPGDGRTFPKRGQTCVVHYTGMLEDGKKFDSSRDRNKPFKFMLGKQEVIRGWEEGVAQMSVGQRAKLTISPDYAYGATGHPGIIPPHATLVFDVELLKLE

outcome, inactive:
COC(=O)c1ccccc1S(=O)(=O)NC(=O)Nc1nc(OC(F)F)cc(OC(F)F)n1
CCCCCCCCCCCC(=O)OC
Cc1ccc(O)cc1
CCc1ccc(O)c(C(C)(C)C)c1
c1ccc2ccccc2c1
